According to PubChem BioAssay (NCATS):
Results filed as inconclusive are left out. Active and inactive are the calls of the source. Calls follow the shape of the dose curve; as a rule, active = well fitted curve in the direction sought with a large enough effect; inconclusive = small, poorly fitted or top-dose-only effect, or another doubt; inactive = no such curve, though single readings can be large; an effect the other way counts as inactive or inconclusive.

Key:
[1] = target: Cellular tumor antigen p53 (Homo sapiens) (UniProt P04637); experiment: Primary qHTS for small molecule compounds that upregulate eGFP-tagged delta133p53alpha (in N-terminal) cells. (AID 2060322); conditions: NCI-H358 eGFP-delta133p53alpha fluorescence, 24 h; activation: hits give high values;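 also: 0% = DMSO vehicle and 100% = reference activator; nearly all actives have a fitted effect of over 75% in size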
Cellular tumor antigen p53 (Homo sapiens), sequence (P04637 whole entry, looked up): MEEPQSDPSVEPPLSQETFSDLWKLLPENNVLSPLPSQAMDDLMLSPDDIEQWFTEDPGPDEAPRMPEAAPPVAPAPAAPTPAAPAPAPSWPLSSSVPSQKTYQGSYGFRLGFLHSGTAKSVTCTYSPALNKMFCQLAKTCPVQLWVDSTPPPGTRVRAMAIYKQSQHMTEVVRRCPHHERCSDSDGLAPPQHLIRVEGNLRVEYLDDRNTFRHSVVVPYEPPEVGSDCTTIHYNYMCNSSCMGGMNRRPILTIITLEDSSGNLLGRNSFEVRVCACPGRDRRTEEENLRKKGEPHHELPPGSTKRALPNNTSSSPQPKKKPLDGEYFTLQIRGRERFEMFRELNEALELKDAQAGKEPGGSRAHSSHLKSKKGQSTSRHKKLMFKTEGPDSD
How it was run: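 NCI-H358 cells pre-induced 24 h with 10 ng/ml doxycycline to express N-terminal eGFP-delta133p53alpha, then dosed 24 h at 37C without doxycycline; fixed, Hoechst-stained, GFP intensity by laser scanning cytometry, normalized to DMSO (0%) and 57.5 uM 5-azacytidine (100%).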

[2] = target: Aldehyde dehydrogenase, mitochondrial (Homo sapiens) (UniProt P05091); experiment: qHTS for Inhibitors of the Aldehyde Dehydrogenase Family (ALDH2) Primary screen (AID 2061308); conditions: ALDH2 enzyme inhibition qHTS, 1536-well; series mostly up to 56 µM;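 also: plate controls were vehicle for no effect and reference inhibitor for full effect; nearly all actives have a fitted effect of over 55% in size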
[3] = target: Retinaldehyde dehydrogenase 3 (Homo sapiens) (UniProt P47895); experiment: qHTS for Inhibitors of the Aldehyde Dehydrogenase Family (ALDH1A3) Primary screen (AID 2061315); conditions: ALDH inhibition qHTS; series mostly up to 56 µM;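 also: plate controls were DMSO vehicle for no effect and reference inhibitor for full effect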

COc1cc(CN(CCN)C(=O)c2cccs2)ccc1OCc1ccccc1
inactive: activation [1] 24.3% | Potency [2] | Potency [3]

CC(CCC1(O)OC2CC3C4CCC5CC(O[C@@H]6O[C@H](CO)[C@@H](O)[C@H](O)[C@H]6O[C@@H]6O[C@@H](C)[C@H](O)[C@@H](O)[C@H]6O)C(O)CC5(C)C4CCC3(C)C2C1C)CO[C@@H]1O[C@H](CO)[C@@H](O)[C@H](O)[C@H]1O (some centres undefined)
inactive: activation [1] 9.82% | Potency [2] | Potency [3]

CC(C)=CCC[C@](C)(O[C@@H]1O[C@H](CO)[C@@H](O)[C@H](O)[C@H]1O)[C@H]1CC[C@]2(C)[C@@H]1[C@H](O)CC1[C@@]3(C)CC[C@H](O)C(C)(C)C3[C@@H](O[C@@H]3O[C@H](CO)[C@@H](O)[C@H](O)[C@H]3O[C@@H]3O[C@@H](C)[C@H](O)[C@@H](O)[C@H]3O)C[C@]12C (some centres undefined)
inactive: activation [1] -21.4% | Potency [2] | Potency [3]

C=C1CCC2[C@@](C)(C(=O)O)CCC[C@@]2(C)[C@@H]1CCc1ccoc1 (some centres undefined)
inactive: activation [1] 1.79% | Potency [2] | Potency [3]

O=C1NC2CCc3nc4ccccc4c(=O)n3C2=Nc2ccccc21 (centres undefined)
inactive: activation [1] -8.93% | Potency [2] | Potency [3]

CCOC(=O)c1csc(Nc2ccc(Cl)cc2)n1
inactive: activation [1] -7% | Potency [2] | Potency [3]

CC(C)c1ccc2c(c1)C(O)CC1C(C)(C(=O)O)CCCC21C (centres undefined)
inactive: activation [1] -6.11% | Potency [2] | Potency [3]

CC(=O)OC12CC(C)C(O)C1/C=C(/COC1OC(CO)C(O)C(O)C1O)CCC1C(/C=C(\C)C2=O)C1(C)C (centres undefined)
inactive: activation [1] -9.16% | Potency [2] | Potency [3]
